Experimental findings from ChEMBL document CHEMBL2218924, “A broad activity screen in support of a chemogenomic map for kinase signalling research and drug discovery” (Biochem J, 2013) are described below.

The structures appear in SMILES notation.

Test [1] deals with T1, Ephrin type-B receptor 1 (Homo sapiens) (UniProt P54762).
T1 sequence (whole entry): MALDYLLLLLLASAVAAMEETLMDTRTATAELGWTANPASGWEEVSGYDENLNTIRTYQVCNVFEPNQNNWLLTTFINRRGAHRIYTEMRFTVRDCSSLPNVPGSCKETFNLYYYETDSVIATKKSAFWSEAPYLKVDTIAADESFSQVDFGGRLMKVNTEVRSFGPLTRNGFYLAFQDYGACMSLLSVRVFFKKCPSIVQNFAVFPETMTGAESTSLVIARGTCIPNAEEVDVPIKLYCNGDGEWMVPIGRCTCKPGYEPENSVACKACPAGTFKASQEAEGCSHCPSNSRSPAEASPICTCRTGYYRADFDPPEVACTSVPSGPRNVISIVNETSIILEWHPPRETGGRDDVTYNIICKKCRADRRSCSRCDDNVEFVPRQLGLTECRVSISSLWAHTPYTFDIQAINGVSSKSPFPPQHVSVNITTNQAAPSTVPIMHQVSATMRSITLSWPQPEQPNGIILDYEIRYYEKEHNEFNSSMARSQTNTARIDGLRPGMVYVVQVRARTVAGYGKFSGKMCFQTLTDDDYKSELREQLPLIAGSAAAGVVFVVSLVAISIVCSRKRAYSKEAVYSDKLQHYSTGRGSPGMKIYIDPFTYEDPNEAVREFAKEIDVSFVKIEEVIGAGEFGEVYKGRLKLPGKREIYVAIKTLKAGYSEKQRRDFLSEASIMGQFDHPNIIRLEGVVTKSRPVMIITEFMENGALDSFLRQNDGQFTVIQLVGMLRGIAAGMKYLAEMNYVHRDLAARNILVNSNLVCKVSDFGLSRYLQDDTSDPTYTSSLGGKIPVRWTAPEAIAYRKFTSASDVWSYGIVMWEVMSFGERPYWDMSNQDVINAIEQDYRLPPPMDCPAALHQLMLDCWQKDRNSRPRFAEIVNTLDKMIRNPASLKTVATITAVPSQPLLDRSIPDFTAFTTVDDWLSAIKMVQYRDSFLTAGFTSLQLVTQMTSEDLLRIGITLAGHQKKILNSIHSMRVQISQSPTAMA
The settings on record: at 10 µM.

Test [2] addresses T2, Ephrin type-B receptor 2 (Homo sapiens) (UniProt P29323).
T2 sequence (whole entry): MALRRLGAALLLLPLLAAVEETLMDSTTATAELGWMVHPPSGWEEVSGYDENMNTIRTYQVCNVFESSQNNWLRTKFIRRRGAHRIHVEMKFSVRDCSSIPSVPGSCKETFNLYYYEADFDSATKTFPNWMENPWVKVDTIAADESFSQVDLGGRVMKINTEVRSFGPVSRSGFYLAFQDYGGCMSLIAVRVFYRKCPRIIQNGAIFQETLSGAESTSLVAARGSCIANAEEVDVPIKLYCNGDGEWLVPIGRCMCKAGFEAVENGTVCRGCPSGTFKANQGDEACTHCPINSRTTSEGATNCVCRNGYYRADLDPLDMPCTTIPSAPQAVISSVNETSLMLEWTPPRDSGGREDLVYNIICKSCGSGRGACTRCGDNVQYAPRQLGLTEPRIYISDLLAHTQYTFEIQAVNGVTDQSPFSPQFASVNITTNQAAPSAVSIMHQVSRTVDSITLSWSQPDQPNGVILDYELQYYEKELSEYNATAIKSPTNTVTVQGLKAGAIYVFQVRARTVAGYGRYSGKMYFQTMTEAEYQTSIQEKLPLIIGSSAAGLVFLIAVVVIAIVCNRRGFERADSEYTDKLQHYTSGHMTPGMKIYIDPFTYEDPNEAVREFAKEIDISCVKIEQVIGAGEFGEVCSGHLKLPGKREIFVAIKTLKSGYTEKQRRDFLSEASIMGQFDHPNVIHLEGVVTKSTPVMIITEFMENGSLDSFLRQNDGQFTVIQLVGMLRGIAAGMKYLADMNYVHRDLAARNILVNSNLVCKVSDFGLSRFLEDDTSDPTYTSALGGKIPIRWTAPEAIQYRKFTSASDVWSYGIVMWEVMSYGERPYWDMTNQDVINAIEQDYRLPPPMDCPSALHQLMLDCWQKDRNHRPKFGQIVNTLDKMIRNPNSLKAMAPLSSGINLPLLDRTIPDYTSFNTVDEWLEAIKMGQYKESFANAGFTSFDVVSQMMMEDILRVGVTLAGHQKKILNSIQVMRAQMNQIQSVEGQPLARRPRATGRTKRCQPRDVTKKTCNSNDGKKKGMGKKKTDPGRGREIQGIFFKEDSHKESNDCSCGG
The settings on record: at 1 µM.

Test [3] addresses T2, Ephrin type-B receptor 2 (Homo sapiens). The settings on record: at 10 µM.
The target of test [4] is T3, Ephrin type-B receptor 3 (Homo sapiens) (UniProt P54753).
T3 sequence (whole entry): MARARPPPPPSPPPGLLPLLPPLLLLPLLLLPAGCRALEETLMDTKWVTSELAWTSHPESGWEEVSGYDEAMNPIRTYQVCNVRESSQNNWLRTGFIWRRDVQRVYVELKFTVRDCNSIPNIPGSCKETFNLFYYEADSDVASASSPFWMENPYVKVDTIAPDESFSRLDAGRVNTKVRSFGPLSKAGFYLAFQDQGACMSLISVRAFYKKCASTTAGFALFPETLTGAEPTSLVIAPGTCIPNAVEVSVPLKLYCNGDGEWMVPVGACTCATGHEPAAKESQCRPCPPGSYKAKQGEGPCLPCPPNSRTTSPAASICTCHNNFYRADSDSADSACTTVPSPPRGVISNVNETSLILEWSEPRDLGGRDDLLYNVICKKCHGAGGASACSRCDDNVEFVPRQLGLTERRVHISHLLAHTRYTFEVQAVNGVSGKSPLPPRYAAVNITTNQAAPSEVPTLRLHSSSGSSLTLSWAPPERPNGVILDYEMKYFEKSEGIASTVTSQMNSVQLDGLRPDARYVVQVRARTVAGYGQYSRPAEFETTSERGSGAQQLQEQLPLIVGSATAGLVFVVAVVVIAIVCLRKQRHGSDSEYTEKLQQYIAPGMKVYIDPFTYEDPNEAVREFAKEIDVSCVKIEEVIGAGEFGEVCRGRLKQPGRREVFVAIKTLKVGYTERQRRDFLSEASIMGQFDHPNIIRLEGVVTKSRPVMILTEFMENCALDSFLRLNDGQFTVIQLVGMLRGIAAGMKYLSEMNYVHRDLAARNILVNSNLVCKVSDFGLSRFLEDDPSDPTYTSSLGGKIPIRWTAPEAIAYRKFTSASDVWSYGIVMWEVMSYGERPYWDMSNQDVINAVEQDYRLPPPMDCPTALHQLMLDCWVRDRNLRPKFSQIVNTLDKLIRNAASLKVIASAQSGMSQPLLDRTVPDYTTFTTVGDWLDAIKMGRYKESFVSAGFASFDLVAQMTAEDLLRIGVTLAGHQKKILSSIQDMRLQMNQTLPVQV
As to conditions: at 1 µM; call rule not given here.

Test [5] addresses T3, Ephrin type-B receptor 3 (Homo sapiens). As to conditions: at 10 µM.
For test [6], the target named is T4, Ephrin type-B receptor 4 (Homo sapiens) (UniProt P54760).
T4 sequence (whole entry): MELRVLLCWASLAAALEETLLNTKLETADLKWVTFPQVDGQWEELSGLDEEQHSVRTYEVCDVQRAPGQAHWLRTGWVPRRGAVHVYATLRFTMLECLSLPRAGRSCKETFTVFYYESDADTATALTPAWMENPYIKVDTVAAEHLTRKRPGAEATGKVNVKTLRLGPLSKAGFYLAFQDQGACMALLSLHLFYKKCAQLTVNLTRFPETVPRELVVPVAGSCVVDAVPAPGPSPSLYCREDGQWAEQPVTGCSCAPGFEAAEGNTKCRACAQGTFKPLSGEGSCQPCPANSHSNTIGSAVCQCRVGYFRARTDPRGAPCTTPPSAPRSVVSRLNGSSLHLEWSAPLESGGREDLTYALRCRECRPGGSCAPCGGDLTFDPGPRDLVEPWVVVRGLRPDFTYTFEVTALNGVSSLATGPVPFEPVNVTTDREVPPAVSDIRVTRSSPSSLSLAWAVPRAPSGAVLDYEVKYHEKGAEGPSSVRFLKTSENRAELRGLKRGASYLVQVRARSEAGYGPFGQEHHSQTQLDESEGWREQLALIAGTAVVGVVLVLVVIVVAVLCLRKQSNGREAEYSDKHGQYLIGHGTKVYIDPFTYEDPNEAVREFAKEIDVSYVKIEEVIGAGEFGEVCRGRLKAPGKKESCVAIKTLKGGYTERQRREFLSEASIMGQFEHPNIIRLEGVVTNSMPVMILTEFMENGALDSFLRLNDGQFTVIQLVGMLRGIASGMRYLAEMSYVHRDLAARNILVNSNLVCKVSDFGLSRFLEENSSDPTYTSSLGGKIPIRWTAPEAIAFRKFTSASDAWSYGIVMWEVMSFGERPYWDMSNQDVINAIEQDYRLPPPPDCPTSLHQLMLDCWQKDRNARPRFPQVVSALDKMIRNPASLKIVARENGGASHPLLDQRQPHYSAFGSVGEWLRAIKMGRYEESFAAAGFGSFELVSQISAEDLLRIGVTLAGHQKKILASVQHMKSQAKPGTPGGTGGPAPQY
As to conditions: at 1 µM.

Test [7] has as its target T4, Ephrin type-B receptor 4 (Homo sapiens). The settings on record: at 10 µM.
Test [8] has as its target Receptor tyrosine-protein kinase erbB-4 (Homo sapiens) (UniProt Q15303). As to conditions: at 1 µM.
For test [9] the target is unchanged. The settings on record: at 10 µM.
Test [10] concerns the target Focal adhesion kinase 1 (Homo sapiens) (UniProt Q05397). The settings on record: at 1 µM.

Sequence of Receptor tyrosine-protein kinase erbB-4 (Homo sapiens) (Q15303 whole entry): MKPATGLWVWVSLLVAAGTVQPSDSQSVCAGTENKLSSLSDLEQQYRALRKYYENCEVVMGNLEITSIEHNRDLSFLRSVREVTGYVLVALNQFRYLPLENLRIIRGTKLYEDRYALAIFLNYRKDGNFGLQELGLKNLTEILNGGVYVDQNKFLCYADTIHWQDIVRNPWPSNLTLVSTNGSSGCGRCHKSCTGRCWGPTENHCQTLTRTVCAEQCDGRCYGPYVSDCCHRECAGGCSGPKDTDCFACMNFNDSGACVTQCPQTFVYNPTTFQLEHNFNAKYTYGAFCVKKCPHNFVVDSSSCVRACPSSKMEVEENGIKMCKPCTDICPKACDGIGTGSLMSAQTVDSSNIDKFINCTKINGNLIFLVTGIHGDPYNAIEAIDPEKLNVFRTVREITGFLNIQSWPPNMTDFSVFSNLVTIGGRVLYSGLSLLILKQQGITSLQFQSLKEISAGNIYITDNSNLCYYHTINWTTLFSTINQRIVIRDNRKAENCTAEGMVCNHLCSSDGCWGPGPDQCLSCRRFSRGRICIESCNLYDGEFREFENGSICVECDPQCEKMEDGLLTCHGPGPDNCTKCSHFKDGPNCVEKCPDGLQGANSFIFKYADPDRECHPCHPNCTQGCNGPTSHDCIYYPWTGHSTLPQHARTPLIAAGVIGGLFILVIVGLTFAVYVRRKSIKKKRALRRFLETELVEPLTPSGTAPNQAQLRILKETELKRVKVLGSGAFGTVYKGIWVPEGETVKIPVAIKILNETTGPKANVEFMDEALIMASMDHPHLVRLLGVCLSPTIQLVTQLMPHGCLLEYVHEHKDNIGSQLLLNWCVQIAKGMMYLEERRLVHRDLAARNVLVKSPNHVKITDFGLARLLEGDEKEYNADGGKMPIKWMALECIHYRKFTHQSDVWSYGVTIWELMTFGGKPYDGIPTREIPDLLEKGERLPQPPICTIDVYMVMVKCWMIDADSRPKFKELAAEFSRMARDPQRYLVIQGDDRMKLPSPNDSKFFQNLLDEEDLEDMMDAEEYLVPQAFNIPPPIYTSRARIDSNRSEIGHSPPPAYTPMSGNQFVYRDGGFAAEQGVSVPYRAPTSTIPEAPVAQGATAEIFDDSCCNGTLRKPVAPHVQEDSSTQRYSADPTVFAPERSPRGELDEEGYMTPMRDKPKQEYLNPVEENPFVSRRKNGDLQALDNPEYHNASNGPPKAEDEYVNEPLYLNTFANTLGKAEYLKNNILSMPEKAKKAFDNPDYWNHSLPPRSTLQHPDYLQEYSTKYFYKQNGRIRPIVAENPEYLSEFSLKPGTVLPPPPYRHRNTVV
Sequence of Focal adhesion kinase 1 (Homo sapiens) (Q05397 2-1052 limits assumed): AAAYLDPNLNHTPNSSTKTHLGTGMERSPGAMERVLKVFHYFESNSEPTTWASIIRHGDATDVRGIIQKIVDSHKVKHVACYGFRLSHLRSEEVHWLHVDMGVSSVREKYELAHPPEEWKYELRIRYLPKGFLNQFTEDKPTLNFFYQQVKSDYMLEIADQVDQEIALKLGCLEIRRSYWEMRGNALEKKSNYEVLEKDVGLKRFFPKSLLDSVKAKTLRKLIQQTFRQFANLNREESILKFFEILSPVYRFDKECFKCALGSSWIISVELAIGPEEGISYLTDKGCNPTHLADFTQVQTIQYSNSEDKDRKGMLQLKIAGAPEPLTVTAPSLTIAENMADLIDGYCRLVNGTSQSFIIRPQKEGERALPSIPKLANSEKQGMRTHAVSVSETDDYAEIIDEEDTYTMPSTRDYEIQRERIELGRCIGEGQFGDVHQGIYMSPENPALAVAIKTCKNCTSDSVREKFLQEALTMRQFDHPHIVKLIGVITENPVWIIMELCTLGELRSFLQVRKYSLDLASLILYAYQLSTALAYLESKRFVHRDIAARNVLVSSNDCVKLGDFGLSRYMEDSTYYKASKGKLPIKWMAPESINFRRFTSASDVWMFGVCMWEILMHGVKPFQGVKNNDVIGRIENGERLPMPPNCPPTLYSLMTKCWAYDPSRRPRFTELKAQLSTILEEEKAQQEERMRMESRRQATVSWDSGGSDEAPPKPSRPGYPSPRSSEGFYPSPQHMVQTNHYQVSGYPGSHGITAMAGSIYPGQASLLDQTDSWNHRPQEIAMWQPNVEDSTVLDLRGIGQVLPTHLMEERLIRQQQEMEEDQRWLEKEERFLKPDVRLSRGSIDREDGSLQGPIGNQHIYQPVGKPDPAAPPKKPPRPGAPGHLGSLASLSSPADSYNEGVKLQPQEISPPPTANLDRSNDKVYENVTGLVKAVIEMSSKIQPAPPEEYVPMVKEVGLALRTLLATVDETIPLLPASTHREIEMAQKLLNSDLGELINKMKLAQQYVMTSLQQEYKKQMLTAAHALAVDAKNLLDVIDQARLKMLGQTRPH

For the compound `COc1ccc(CNc2nc(N(CCO)CCO)nc3c2ncn3C(C)C)cc1`, the residual activity (as a rule, the signal under treatment as a percentage of the control signal) in test [1] was 77%; in [2], 113%; in test [3] it was 106%; in test [4] it was 113% (inactive); in test [5], 107%; in [6] it was 87%. The residual activity in test [7] was 77%; in test [8], 91%; in test [9], 101%; in test [10], 91%.
